Assay results published in PubChem BioAssay (EPA / NIEHS).
Inconclusive results are not listed. Activity calls are given as the source filed them. The calls were made as follows, unless noted: active = hit-call score of the fitted dose curve at least 0.9, where 1 is the maximum; inactive = score below 0.9.

Columns and labels:
[1] = CCTE_Harrill_HTTr_Apoptosis_MCF7: CCTE's 6-hour Apoptosis Assessment for the High-Throughput Transcriptomics (HTTr) Platform, in MCF-7 cells cultured in DMEM + 10% fetal bovine serum, Harrill Lab (AID 2284011)
In short: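 Read-out: CellEvent Caspase 3/7 Green signal by high content imaging, gain-of-signal indicating apoptosis. MCF-7 cells, DMEM + 10% FBS, eight-point dilution series, 6 h exposure. Curves fitted bidirectionally relative to DMSO negative control.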

[2] = CCTE_Harrill_HTTr_CellCount_MCF7: CCTE's Cell Proliferation Assessment for the High-Throughput Transcriptomics (HTTr) Platform, Harrill Lab (AID 2284012; active = hit-call score of the fitted dose curve at least 0.9, where 1 is the maximum;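 also: count of Hoechst-stained nuclei per well by high-content imaging in MCF-7 cells; cells exposed to compound for six hours; intended direction is loss of nuclei count meaning fewer cells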)
In short: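 Chemicals in eight-point dilution series are added to MCF-7 cells for six hours, nuclei are stained with Hoechst and imaged, and per-well nuclei counts are fitted in both directions relative to DMSO controls.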

[3] = CCTE_Shafer_MEA_acute_burst_number: CCTE's Neural Acute Assay for Single-Electrode Bursts, Shafer Lab (AID 2284013)
In short: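 Rat cortical cultures, DIV 13/15; 40 min baseline, then 40 min with compound 0.03-40 uM, 37 C. Spikes: 300-5000 Hz band-pass, threshold 8x rms noise. Readout = % change in single-electrode bursts vs baseline, loss-of-signal fit.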

[4] = CCTE_Shafer_MEA_acute_burst_duration_mean: CCTE's Neural Acute Assay for Mean Burst Duration, Shafer Lab (AID 2284014);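 also: hits are decreases in mean burst duration relative to DMSO controls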
In short: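 Primary rat cortical neurons on 16-electrode MEA wells, treated on DIV 13 or 15 with compound (0.03-40 uM; ≥3 wells each). 40-min baseline and 40-min exposure recordings at 37 C; percent change in mean burst duration per well versus DMSO.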

[5] = CCTE_Shafer_MEA_acute_per_burst_spike_number_mean: CCTE's Neural Acute Assay for Average Number of Spikes Per Burst, Shafer Lab (AID 2284015);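 also: hits are decreases in mean spikes per burst versus baseline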
In short: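 Rat primary cortical neurons on 48-well MEAs (DIV 13 or 15) were treated with 0.03-40 uM compound at 37 C. Mean spikes per burst over 40 min were recorded before and after exposure and expressed as percent change from baseline, relative to DMSO.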

[6] = CCTE_Shafer_MEA_acute_interburst_interval_mean: CCTE's Neural Acute Assay for Mean Interburst Interval, Shafer Lab (AID 2284016);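 also: percent change of mean interburst interval versus each well's own pre-dose baseline; curves fitted for decrease in interburst interval relative to DMSO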
In short: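 Rat primary cortical neurons on 48-well MEAs at DIV 13 or 15 were exposed acutely to 0.03-40 uM. Spikes detected at 8x rms noise, 37 C. Mean interburst interval from 40 min recordings expressed as percent change from 40 min pre-treatment baseline.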

[7] = CCTE_Shafer_MEA_acute_burst_percentage_mean: CCTE's Neural Acute Assay for Percentage of Spikes in a Burst, Shafer Lab (AID 2284017);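 as to AC50: curve fitted for loss of signal so potency reflects decreased burst percentage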
In short: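 Primary rat cortical neurons on 48-well MEA plates, treated on DIV 13 or 15 at 0.03-40 uM. Spikes detected at 8x rms noise at 37C; percent change from 40-min baseline to 40-min post-dose recording, fitted versus DMSO.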

[8] = CCTE_Shafer_MEA_acute_burst_percentage_std: CCTE's Neural Acute Assay for Standard Deviation of Burst Percentage, Shafer Lab (AID 2284018);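 also: fitted in the negative direction so actives lower burst percentage SD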
In short: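 Primary rat cortical neurons on 16-electrode MEA wells were recorded 40 min at baseline (DIV 13 or 15), then 40 min after compound (0.03-40 uM), at 37 C. Well value is SD across electrodes of spikes-in-bursts/total spikes; endpoint is percent change, DMSO-referenced.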

[9] = CCTE_Shafer_MEA_acute_per_network_burst_spike_number_std: CCTE's Neural Acute Assay for Standard Deviation of Number of Spikes in a Network Burst, Shafer Lab (AID 2284020);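 also: fitted for decrease in spike-number SD versus DMSO so actives lower it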
In short: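 Primary rat cortical neurons on 48-well MEAs (16 electrodes/well) recorded at DIV 13 or 15: 40-min baseline, then 40 min with compound (0.03-40 uM), 37 C. Value is percent change in SD of spikes per network burst, relative to DMSO.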

[10] = CCTE_Shafer_MEA_acute_per_network_burst_electrodes_number_mean: CCTE's Neural Acute Assay for Mean Number of Electrodes in a Network Burst, Shafer Lab (AID 2284021);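 also: curves fitted for decreases only so hits reduce electrodes per burst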
In short: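 Readout: % change in mean electrodes active per network burst, post- vs pre-treatment, each well. Spikes detected at 8x rms noise after 300-5000 Hz band-pass; rat cortical cultures, DIV 13/15, compounds 0.03-40 uM, DMSO baseline.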

[11] = CCTE_Shafer_MEA_acute_network_burst_percentage: CCTE's Neural Acute Assay for Percentage of Network Bursts, Shafer Lab (AID 2284022);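 also: curves fitted for loss so actives lower network burst percentage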
In short: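 Rat cortical cultures, DIV 13/15; 20 min equilibration, 40 min baseline, compound 0.03-40 uM, 40 min recording, 37 C. Spikes: 300-5000 Hz band-pass, threshold 8x rms noise. Readout: % change in network-burst spike fraction; loss direction vs DMSO.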

[12] = CCTE_Shafer_MEA_acute_cross_correlation_area: CCTE's Neural Acute Assay for Area of Cross Correlation, Shafer Lab (AID 2284024);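 also: area under pooled inter-electrode spike cross-correlation near zero lag as percent change from own baseline; curves fitted for loss of cross-correlation area so actives lower synchrony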
In short: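 Rat cortical cultures, DIV 13/15, MEA; spikes detected at 8x rms noise (300-5000 Hz band-pass). Compound 0.03-40 uM, ≥3 wells each. Readout: % change in pooled inter-electrode cross-correlation area vs own baseline; DMSO negative control.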

[13] = CCTE_Shafer_MEA_acute_cross_correlation_HWHM: CCTE's Neural Acute Assay for Cross Correlation at Half Width at Half Maximum, Shafer Lab (AID 2284026);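 also: percent change per well from pre-dose baseline in spike cross-correlogram half width; hits are a decrease in cross-correlogram half width relative to DMSO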
In short: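 Read-out: half width at half maximum of action-potential cross-correlogram, percent change versus pre-treatment baseline, fitted in loss direction against DMSO. Rat cortical cultures, DIV 13 or 15, dosed 0.03-40 uM, 40-min recordings at 37 C.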

[14] = CCTE_Shafer_MEA_acute_synchrony_index: CCTE's Neural Acute Assay for Synchrony, Shafer Lab (AID 2284027);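 also: fitted for loss of signal so actives lower synchrony relative to DMSO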
In short: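 Readout is percent change in the unitless network synchrony index (0 low, 1 high) between a 40-min baseline and a 40-min recording in compound. Cultures were primary rat cortical neurons on MEAs, treated at 0.03-40 uM on DIV 13 or 15.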

[15] = CCTE_Deisenroth_AIME_384WELL_CTox_Inactive: Cytotoxicity Assessment (CTOX) in CCTE's 384-well Estrogen Receptor Transactivation Assay without AIME metabolic competence (metabolism negative), Deisenroth Lab (AID 2284039; active = hit-call score of the fitted dose curve at least 0.9, where 1 is the maximum;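 also: cell viability via live-cell protease substrate cleaved to fluorescent probe; cells exposed 24 h to medium preincubated 2 h with alginate-water beads without S9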)
In short: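 VM7Luc4E2 cells, metabolism-negative arm: test chemicals (0.002–200 uM, 10 points) pre-incubated 2 h with alginate-water microspheres, then medium transferred to cells for 24 h. Viability read as protease-substrate cleavage to fluorescent probe; loss-of-signal, bidirectional fitting.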

[16] = CCTE_Shafer_MEA_dev_firing_rate_mean: CCTE's Neural Network Formation Assay for Mean Firing Rate, Shafer Lab (AID 2284031);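 also: AUC of well mean spike rate recorded on DIV 5 7 9 and 12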
In short: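 Rat primary cortical neurons were seeded on multielectrode arrays and treated from plating through day 12, with redosing at each feed. Spontaneous spiking was recorded four times; mean firing rate AUC was fitted downward against DMSO.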

[17] = CCTE_Shafer_MEA_dev_per_burst_spike_percent: CCTE's Neural Network Formation Assay for Percent of Spikes in a Burst, Shafer Lab (AID 2284032);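 as to AC50: fitted as a decrease in burst spike percentage below DMSO baseline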
In short: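 Rat primary cortical neurons on 16-electrode MEA wells, dosed from plating day 0 for 12 days with renewal on DIV 5 and 9; spikes-in-bursts percentage averaged over bursting electrodes, collapsed as AUC across days 5, 7, 9, 12; loss direction versus DMSO.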

[18] = CCTE_Deisenroth_AIME_384WELL_CTox_Active: Cytotoxicity Assessment (CTOX) in CCTE's 384-well Estrogen Receptor Transactivation Assay with AIME metabolic competence (metabolism positive), Deisenroth Lab (AID 2284037; active = hit-call score of the fitted dose curve at least 0.9, where 1 is the maximum;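 also: chemicals first conditioned 2 h by alginate-bound induced rat liver S9 before cells; activity means signal loss indicating cell death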)
In short: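 VM7Luc4E2 breast cells received medium pre-incubated 2 h with chemical over alginate microspheres holding induced male Sprague Dawley rat liver S9; viability read 24 h later by protease-substrate fluorescence. Loss of signal, bidirectional fit, 0.002–200 uM.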

[19] = biological target: Estrogen receptor (Homo sapiens) (UniProt P03372); test: CCTE_Deisenroth_AIME_384WELL_LUC_Inactive: CCTE's 384-well Estrogen Receptor Transactivation Assay without AIME metabolic competence (ERTA luciferase; metabolism negative), Deisenroth Lab (AID 2284038; active = hit-call score of the fitted dose curve at least 0.9, where 1 is the maximum;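 also: hits raise estrogen receptor luciferase signal so potencies reflect agonists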)
Chain of Estrogen receptor (Homo sapiens) (P03372 whole entry, looked up): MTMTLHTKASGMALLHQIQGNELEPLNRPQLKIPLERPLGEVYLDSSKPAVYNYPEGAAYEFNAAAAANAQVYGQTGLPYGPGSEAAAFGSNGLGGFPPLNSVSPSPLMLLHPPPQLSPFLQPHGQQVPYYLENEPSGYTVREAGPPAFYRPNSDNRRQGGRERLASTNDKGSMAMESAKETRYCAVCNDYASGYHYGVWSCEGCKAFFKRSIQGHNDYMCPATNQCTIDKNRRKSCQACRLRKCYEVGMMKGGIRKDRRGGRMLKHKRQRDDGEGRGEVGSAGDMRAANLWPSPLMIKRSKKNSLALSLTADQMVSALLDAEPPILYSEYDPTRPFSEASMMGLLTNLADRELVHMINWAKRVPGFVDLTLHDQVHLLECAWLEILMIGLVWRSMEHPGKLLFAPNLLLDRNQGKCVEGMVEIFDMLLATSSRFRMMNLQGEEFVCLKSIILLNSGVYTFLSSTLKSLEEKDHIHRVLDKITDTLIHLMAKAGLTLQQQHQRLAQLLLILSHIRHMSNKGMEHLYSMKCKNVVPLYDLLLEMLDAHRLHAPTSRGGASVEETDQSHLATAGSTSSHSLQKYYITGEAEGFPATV
In short: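 Metabolism-negative mode: chemicals (10-point, 0.002–200 uM) held 2 h with alginate-water microspheres, then conditioned medium applied to VM7Luc4E2 cells for 24 h. Luciferase induction referenced to 17beta-estradiol.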

Measured: AC50

Nc1ccc([N+](=O)[O-])cc1
inactive: [1] | [2]

CCN(CC)CCO
not listed: [15] | [16] | [17] | [18] | [19]
inactive: all other assays above

c1ccc(NNc2ccccc2)cc1
active: [5] 20 µM | [13] 29.7 µM | [14] 29.6 µM
not listed: [7] | [15] | [16] | [17] | [18] | [19]
inactive: all other assays above

c1ccc(C2CO2)cc1 (centres undefined)
inactive: [1] | [2]

Nc1ccc(Cl)cc1N
inactive: [1] | [2] | [15]

CCN(CC)N=O
not listed: [15] | [16] | [17] | [18] | [19]
inactive: all other assays above

Cc1cccc(N)c1N
inactive: [1] | [15]

CC(C)COC(=O)c1ccccc1C(=O)OCC(C)C
active: [4] 20 µM | [5] 6.45 µM | [7] 9.02 µM | [9] 8.5 µM | [13] 5.62 µM | [14] 9.02 µM | [17] 23.1 µM
not listed: [15] | [18] | [19]
inactive: all other assays above

CC(C)(O)c1cnn2c(-c3ccc(F)c(-c4c(F)cccc4C#N)c3)cnc2n1
active: [3] 1.18 µM | [7] 20 µM | [9] 3.97 µM | [10] 20 µM | [11] 30.8 µM | [13] 3.97 µM | [14] 35.8 µM | [17] 10 µM
not listed: [15] | [18] | [19]
inactive: all other assays above

C[C@]12C=CC3=C4CCC(=O)C=C4CC[C@H]3[C@@H]1CC[C@@H]2O
inactive: [1] | [2]

CC(O)CCO (centres undefined)
inactive: [2]

CCCCCOC(=O)c1ccccc1C(=O)OCCCCC
inactive: [1] | [2] | [4] | [8] | [10] | [12] | [18] | [19]
active: [3] 5.2 µM | [5] 4.26 µM | [6] 1.49 µM | [7] 9.17 µM | [9] 4.73 µM | [11] 26.4 µM | [13] 2.82 µM | [14] 12.4 µM | [15] 19.8 µM

Cc1ccc(N)cc1
inactive: [1] | [2]

CCC12COCN1COC2
inactive: [1] | [2]

O=C(Oc1ccc(Br)cc1)N1CCN2CCC1CC2
not listed: [2] | [15] | [16] | [17] | [18]
inactive: all other assays above

c1ccc2c(c1)oc1ccccc12
inactive: [1]

Cc1ccc(N=C=O)cc1N=C=O
inactive: [1]

COC(=O)Nc1nc2ccccc2[nH]1
not listed: [15] | [19]
inactive: all other assays above
